# Laboratory results reported in PubChem BioAssay (NCI).
# The panel holds about 83,000 compounds, 20% with a hit somewhere; the sample as a whole holds those more often.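 How to read the values: 0–100, growth inhibition (40 = 60% inhibited); 0, no net growth; -100 to 0, cell death (-40 = 40% of starting cells died; -100 = all dead).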 Values without a mark were called inactive. Activity calls are given as the source filed them. Rule for the calls: active = growth percent below 10; inactive = the rest.
# Tests used:
# Test in all cases: NCI-60 one-dose screen, 48 h (100 = growth as untreated, 0 = no growth, -100 = all killed)
# Details in all cases: 10 µM unless noted
# HCT-15 colon = system: HCT-15 colon
# HT29 colon = system: HT29 colon
# SNB-75 CNS = system: SNB-75 CNS
# SNB-19 CNS = system: SNB-19 CNS
# U251 CNS = system: U251 CNS
# PC-3 prostate = system: PC-3 prostate
# SK-MEL-5 melanoma = system: SK-MEL-5 melanoma
# LOX IMVI melanoma = system: LOX IMVI melanoma
# SK-MEL-28 melanoma = system: SK-MEL-28 melanoma
# SK-MEL-2 melanoma = system: SK-MEL-2 melanoma
# EKVX NSCLC = system: EKVX NSCLC
# SN12C renal = system: SN12C renal
# UO-31 renal = system: UO-31 renal
# TK-10 renal = system: TK-10 renal
# ACHN renal = system: ACHN renal
# A498 renal = system: A498 renal
# CCRF-CEM leukemia = system: CCRF-CEM leukemia
# MOLT-4 leukemia = system: MOLT-4 leukemia
Structure (SMILES),growth (HCT-15 colon),growth (HT29 colon),growth (SNB-75 CNS),growth (SNB-19 CNS),growth (U251 CNS),growth (PC-3 prostate),growth (SK-MEL-5 melanoma),growth (LOX IMVI melanoma),growth (SK-MEL-28 melanoma),growth (SK-MEL-2 melanoma),growth (EKVX NSCLC),growth (SN12C renal),growth (UO-31 renal),growth (TK-10 renal),growth (ACHN renal),growth (A498 renal),growth (CCRF-CEM leukemia),growth (MOLT-4 leukemia)
Cn1cc(-c2csc(-c3cn(CCN)c4ccc(Br)cc34)n2)c2cccnc21,36.5%,47.2%,73.4%,74.1%,63.1%,66.3%,86.8%,53.5%,100%,110%,74.9%,68.9%,61.4%,116%,50.8%,83.9%,39.8%,13.5%
O=C1CCCC=CC[C@H]2C=C(Cl)C(=O)C2=CC[C@H](CCCCC(F)(F)F)OC(=O)CCCC=CC[C@H]2C=C(Cl)C(=O)C2=CC[C@H](CCCCC(F)(F)F)OC(=O)CCCC=CC[C@H]2C=C(Cl)C(=O)C2=CC[C@H](CCCCC(F)(F)F)O1,68.6% [6.25 µM],42.2% [6.25 µM],95.9% [6.25 µM],65.2% [6.25 µM],36.4% [6.25 µM],71.9% [6.25 µM],59.4% [6.25 µM],18.7% [6.25 µM],71.8% [6.25 µM],90.1% [6.25 µM],98.4% [6.25 µM],56.3% [6.25 µM],78.9% [6.25 µM],148% [6.25 µM],71.2% [6.25 µM],101% [6.25 µM],8.35% [6.25 µM] (active),15.2% [6.25 µM]
C=C1C(=O)O[C@H]2[C@H]1CC/C(COC(=O)NCc1cc3ccccc3[nH]1)=C\CC[C@@]1(C)O[C@@H]21,-4.13% (active),-42.6% (active),62%,58.8%,54.6%,38%,9.31% (active),-15.8% (active),-26.9% (active),52.7%,54.7%,-56.8% (active),-100% (active),-54.8% (active),-75.9% (active),92.5%,2.95% (active),1.8% (active)
COc1ccc2c(c1)c(-c1nc(-c3cn(C)c4ncccc34)cs1)cn2CCCN1CCCCC1,-69.9% (active),-16.5% (active),77.5%,55.2%,-18.4% (active),51.1%,28.6%,28.3%,-77.5% (active),102%,61.6%,76.2%,62.9%,89.7%,1.33% (active),74.7%,2.69% (active),23.4%
